Inconclusive results are not listed. Activity calls are given as the source filed them. Unless noted, calls come from the whole dose curve; as a rule, active = well fitted curve in the direction sought with a large enough effect in the repeat runs; inconclusive = weak or mixed curves; inactive = no such curve, though single readings can be large; an effect the other way counts as inactive or inconclusive.
Assays:
[1] = qHTS assay to identify small molecule antagonists of the glucocorticoid receptor (GR) signaling pathway - cell viability counter screen (AID 720693); note: nearly all actives have a fitted effect of over 55% in size
[2] = qHTS assay for identifying genotoxic compounds that show differential cytotoxicity against isogenic chicken DT40 cell lines with known DNA damage response pathways - wild type cell line (AID 743012); note: nearly all actives have a fitted effect of over 60% in size; note: potency is the fitted concentration of half-maximal effect
Method in brief: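 Using parental DT40 (300 cells/well), compounds delivered in DMSO incubate 40 h at 37 C/5% CO2. CellTiter-Glo reagent then stands 30 min at room temperature, and luminescence gives cell viability.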

[3] = qHTS assay to identify small molecule antagonists of the androgen receptor (AR) signaling pathway using the MDA cell line - cell viability counter screen (AID 743041; note: nearly all actives have a fitted effect of over 45% in size)
Method in brief: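 MDA-kb2 AR-luc human breast carcinoma cells (MMTV-luciferase, AR/GR responsive) were treated with compounds plus R1881 agonist for 16 h at 37 °C. Viability was read as CellTiter-Fluor fluorescence in the same wells as the reporter assay.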

[4] = qHTS assay to identify small molecule antagonists of the thyroid receptor (TR) signaling pathway (AID 743065); note: nearly all actives have a fitted effect of over 55% in size; note: potency is the fitted concentration of half-maximal effect; for activity, negative = inhibition: series mostly up to about 70 µM
Method in brief: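 GH3.TRE-Luc rat pituitary cells carrying two TR response elements driving luciferase were plated for 4 h, given compound plus 1 nM T3 (final), and incubated 23.5 h at 37 C. ONE-Glo luminescence measured reporter inhibition; CellTiter-Fluor fluorescence tracked cytotoxicity.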

[5] = system: thyroid hormone receptor (rat, GH3 cells); test: qHTS assay to identify small molecule agonists of the thyroid receptor (TR) signaling pathway (AID 743066; calls by dose curve)
[6] = qHTS assay to identify small molecule antagonists of the estrogen receptor alpha (ER-alpha) signaling pathway - cell viability counter screen (AID 743074; calls by dose curve; note: nearly all actives have a fitted effect of over 45% in size)
[7] = molecular target: Estrogen receptor (Homo sapiens) (UniProt P03372); test: qHTS assay to identify small molecule agonists of the estrogen receptor alpha (ER-alpha) signaling pathway (AID 743075; calls by dose curve)
[8] = molecular target: Estrogen receptor (Homo sapiens) (UniProt P03372); test: qHTS assay to identify small molecule agonists of the estrogen receptor alpha (ER-alpha) signaling pathway using the BG1 cell line (AID 743079); note: nearly all actives have a fitted effect of over 20% in size
[9] = qHTS assay to identify small molecule antagonists of the estrogen receptor alpha (ER-alpha) signaling pathway using the BG1 cell line (AID 743080; calls by dose curve;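 note: BG1 cells stimulated with 17beta-estradiol alongside compound; series mostly up to about 70 µM; nearly all actives have a fitted effect of over 25% in size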)
Method in brief: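 Readout is ONE-Glo luminescence, taken 30 min at room temperature after reagent addition, preceded by a CellTiter-Fluor viability read; BG1-Luc-4E2 cells had received compound and 17beta-estradiol for 21.5 h at 37 C.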

[10] = qHTS assay to identify small molecule antagonists of the estrogen receptor alpha (ER-alpha) signaling pathway using the BG1 cell line - cell viability counter screen (AID 743081);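 note: compound given together with 17beta-estradiol as the ER stimulus; nearly all actives have a fitted effect of over 45% in size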; note: potency is the fitted concentration of half-maximal effect; for activity change, negative = cytotoxicity: series mostly up to about 70 µM
Aromatase (Homo sapiens) = Aromatase (Homo sapiens) (UniProt P11511); test: qHTS assay to identify aromatase inhibitors (AID 743083); note: nearly all actives have a fitted effect of over 55% in size; note: potency is the fitted concentration of half-maximal effect; for activity, negative = inhibition: series mostly up to about 70 µM
[11] = qHTS assay for identifying genotoxic compounds that show differential cytotoxicity against isogenic chicken DT40 cell lines with known DNA damage response pathways - Rev3 mutant cell line (AID 743014); note: nearly all actives have a fitted effect of over 55% in size; note: potency is the fitted concentration of half-maximal effect
[12] = qHTS assay for identifying genotoxic compounds that show differential cytotoxicity against isogenic chicken DT40 cell lines with known DNA damage response pathways - Rad54/Ku70 mutant cell line (AID 743015); note: nearly all actives have a fitted effect of over 60% in size
[13] = qHTS assay to identify small molecule antagonists of the androgen receptor (AR) signaling pathway - cell viability counter screen (AID 743033; note: nearly all actives have a fitted effect of over 45% in size)
[14] = qHTS assay to identify small molecule antagonists of the thyroid receptor (TR) signaling pathway - cell viability counter screen (AID 743064); note: nearly all actives have a fitted effect of over 50% in size
Method in brief: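 Fluorescence from CellTiter-Fluor, added after 23.5 h exposure at 37 °C, reported viability of GH3.TRE-Luc cells co-treated with compound and 1 nM T3. Measured in the same wells as the luciferase TR readout.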

[15] = molecular target: Estrogen receptor (Homo sapiens) (UniProt P03372); test: qHTS assay to identify small molecule antagonists of the estrogen receptor alpha (ER-alpha) signaling pathway (AID 743069; active = well fitted curve in the direction sought with a large enough effect in the signal ratio in the repeat runs, not every such curve was filed as active; the % refers to the signal ratio)
Method in brief: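 HEK293 cells stably carrying an ER-alpha-UAS-bla beta-lactamase reporter were pre-cultured overnight in 2% charcoal-stripped FBS medium. Test compounds in DMSO were added together with 17beta-estradiol for 18 hr at 37C. Read-out was fluorescence after 2 hr with LiveBLAzer B/G FRET substrate at room temperature.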

[16] = qHTS assay to identify aromatase inhibitors - cell viability counter screen (AID 743084); note: potency is the fitted concentration of half-maximal effect
[17] = molecular target: Androgen receptor (Homo sapiens) (UniProt P10275); test: qHTS assay to identify small molecule agonists of the androgen receptor (AR) signaling pathway (AID 743036; active = well fitted activation curve with a large enough effect in the signal ratio in the repeat runs, with a control signal flat, not every such curve was filed as active; the % refers to the signal ratio)
Method in brief: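 Fluorescence from a beta-lactamase FRET substrate served as read-out in AR-UAS-bla GripTite HEK293 cells. Cells were treated with DMSO-dissolved compounds for 16 h at 37C, then with LiveBLAzer B/G substrate for 2 h at room temperature.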

[18] = molecular target: Androgen receptor (Homo sapiens) (UniProt P10275); test: qHTS assay to identify small molecule antagonists of the androgen receptor (AR) signaling pathway using the MDA cell line (AID 743042; note: nearly all actives have a fitted effect of over 55% in size)
Method in brief: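 MDA-kb2 cells (human breast carcinoma, stably carrying an MMTV-luciferase reporter responsive to AR and GR) were plated at 3,000 cells/well and preincubated 5 hr at 37C, then given compound plus R1881 agonist for 16 h. ONE-Glo luminescence was read.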
% is set by controls: 0 for no effect and ±100 for the full control effect.

Sequence of Estrogen receptor (Homo sapiens) (P03372 whole entry, looked up): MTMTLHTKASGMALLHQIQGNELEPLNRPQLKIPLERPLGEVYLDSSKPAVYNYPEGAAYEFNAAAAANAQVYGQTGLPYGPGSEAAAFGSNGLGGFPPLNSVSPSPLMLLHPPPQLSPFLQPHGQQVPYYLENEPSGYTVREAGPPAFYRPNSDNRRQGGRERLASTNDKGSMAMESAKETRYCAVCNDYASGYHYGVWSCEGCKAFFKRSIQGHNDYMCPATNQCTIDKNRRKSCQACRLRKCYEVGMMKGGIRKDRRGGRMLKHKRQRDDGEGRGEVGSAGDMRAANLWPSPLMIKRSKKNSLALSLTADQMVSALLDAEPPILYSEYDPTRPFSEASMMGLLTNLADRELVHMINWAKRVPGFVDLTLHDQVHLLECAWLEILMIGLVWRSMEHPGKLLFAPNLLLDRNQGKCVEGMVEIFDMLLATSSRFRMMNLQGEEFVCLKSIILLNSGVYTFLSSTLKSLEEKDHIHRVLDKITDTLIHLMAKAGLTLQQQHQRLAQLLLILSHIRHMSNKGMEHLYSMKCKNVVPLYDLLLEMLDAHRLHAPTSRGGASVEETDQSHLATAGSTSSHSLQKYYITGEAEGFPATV
Sequence of Androgen receptor (Homo sapiens) (P10275 whole entry, looked up): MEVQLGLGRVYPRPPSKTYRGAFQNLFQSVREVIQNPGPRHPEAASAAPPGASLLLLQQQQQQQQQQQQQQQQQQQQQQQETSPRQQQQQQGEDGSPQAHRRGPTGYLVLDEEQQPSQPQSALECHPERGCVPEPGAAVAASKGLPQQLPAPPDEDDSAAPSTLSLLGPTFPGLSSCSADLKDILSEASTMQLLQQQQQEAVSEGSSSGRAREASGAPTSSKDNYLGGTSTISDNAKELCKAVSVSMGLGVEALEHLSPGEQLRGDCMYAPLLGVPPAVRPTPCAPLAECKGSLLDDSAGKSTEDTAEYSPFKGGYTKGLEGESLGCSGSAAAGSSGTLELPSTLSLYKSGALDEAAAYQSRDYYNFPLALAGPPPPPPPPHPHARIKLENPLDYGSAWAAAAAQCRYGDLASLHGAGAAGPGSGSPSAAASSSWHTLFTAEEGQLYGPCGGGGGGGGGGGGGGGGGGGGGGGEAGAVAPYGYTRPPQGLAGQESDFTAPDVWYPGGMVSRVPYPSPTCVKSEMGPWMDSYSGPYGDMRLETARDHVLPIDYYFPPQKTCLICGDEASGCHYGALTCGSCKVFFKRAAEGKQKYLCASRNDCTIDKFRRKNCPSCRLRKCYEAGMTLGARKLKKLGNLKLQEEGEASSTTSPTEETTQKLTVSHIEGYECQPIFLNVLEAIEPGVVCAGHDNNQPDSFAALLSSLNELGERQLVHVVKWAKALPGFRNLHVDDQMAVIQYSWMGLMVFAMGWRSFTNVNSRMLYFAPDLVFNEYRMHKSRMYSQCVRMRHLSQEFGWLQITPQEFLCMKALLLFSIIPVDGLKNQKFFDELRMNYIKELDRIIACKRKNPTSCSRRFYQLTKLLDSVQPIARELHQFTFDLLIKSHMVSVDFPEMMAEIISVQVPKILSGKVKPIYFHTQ
Sequence of Aromatase (Homo sapiens) (P11511 whole entry, looked up): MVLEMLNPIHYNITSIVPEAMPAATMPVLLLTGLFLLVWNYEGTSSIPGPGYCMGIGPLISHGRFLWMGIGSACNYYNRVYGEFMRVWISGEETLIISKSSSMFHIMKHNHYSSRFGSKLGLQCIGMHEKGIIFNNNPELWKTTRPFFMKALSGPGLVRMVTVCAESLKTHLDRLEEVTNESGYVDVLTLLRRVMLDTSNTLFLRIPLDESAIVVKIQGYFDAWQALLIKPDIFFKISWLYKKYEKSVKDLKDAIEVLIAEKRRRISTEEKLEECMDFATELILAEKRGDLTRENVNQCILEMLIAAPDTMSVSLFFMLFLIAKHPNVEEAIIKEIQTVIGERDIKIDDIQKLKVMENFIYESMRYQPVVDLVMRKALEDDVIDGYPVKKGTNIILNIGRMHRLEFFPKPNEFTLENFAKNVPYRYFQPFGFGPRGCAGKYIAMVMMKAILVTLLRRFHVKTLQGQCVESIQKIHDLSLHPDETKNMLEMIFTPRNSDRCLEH

CCCCCCCCCCCCCCOS(=O)(=O)O
inactive: Potency [1] | Potency [2] | Potency [3] | Potency [5] | Potency [6] | Potency [7] | Potency [8] | Potency [9] | Potency [10] | Potency (Aromatase (Homo sapiens))
active: Potency [4] 48.6 µM

Brc1c2ccccc2c(Br)c2ccccc12
inactive: viability change, negative = cytotoxic [1] -12.6% [at 7.04 µM] | activity, negative = cytotoxicity [11] 2.95% [at 8.53 µM] | activity change, negative = cytotoxicity [12] 3.28% [at 8.55 µM] | activity change, negative = cytotoxicity [13] 0.327% [at 7.04 µM] | viability change, negative = cytotoxic [3] 2.16% [at 8.47 µM] | activity change, negative = cytotoxic [14] 6.61% [at 8.44 µM] | activity, negative = inhibition [4] 5.77% [at 8.44 µM] | activation [5] 0.426% [at 8.08 µM] | activity, negative = inhibition [15] 17% [at 6.71 µM] | activity, negative = cytotoxicity [6] 9.03% [at 6.72 µM] | activation [8] -3.1% [at 8.47 µM] | activity change, negative = inhibition [9] -5.5% [at 8.47 µM] | activity change, negative = cytotoxicity [10] 5.65% [at 8.47 µM] | activity change, negative = cytotoxicity [16] 12.2% [at 8.47 µM]

CC1=CCCC(C)(C)C12CCC(C)O2 (configuration not stated)
inactive: Potency [1] | Potency [13] | Potency [14] | Potency [4] | Potency [5] | Potency [6] | Potency [10]
active: Potency [2] 24.3 µM

Cc1oc(-c2ccccc2)nc1CCOc1cccc2c1ccn2CCC(=O)O
active: Potency [16] 27.3 µM
inactive: Potency [1] | Potency [2] | Potency [13] | Potency [3] | Potency [5] | Potency [6] | Potency [7] | Potency [8] | Potency [9] | Potency [10] | Potency (Aromatase (Homo sapiens))

O=[N+]([O-])c1ccc(NCCO)c(OCCO)c1
active: Potency [10] 68.7 µM | Potency (Aromatase (Homo sapiens)) 17.2 µM
inactive: Potency [1] | Potency [2] | Potency [12] | Potency [13] | Potency [17] | Potency [18] | Potency [4] | Potency [5]

COc1cccc(N(C)C(=S)Oc2ccc3c(c2)CCCC3)n1
inactive: Potency [1] | Potency [14] | Potency [5] | Potency [7] | Potency [10] | Potency (Aromatase (Homo sapiens)) | Potency [16]
active: Potency [2] 26.6 µM | Potency [11] 26.6 µM

O=C(O)C1(C(=O)Nc2ccc(Cl)cc2Cl)CC1
active: Potency [2] 61.1 µM | Potency [11] 68.6 µM | Potency [4] 68.6 µM
inactive: Potency [1] | Potency [3] | Potency [18] | Potency [14] | Potency [5] | Potency [7] | Potency [8] | Potency [10] | Potency (Aromatase (Homo sapiens)) | Potency [16]

— PubChem BioAssay (Tox21)
